Bioassay records deposited in PubChem BioAssay by The Scripps Research Institute Molecular Screening Center.
TTR transcr act: TTR transcription activation, primary screen. SH-SY5Y TTR promoter Gaussia luciferase, luminescence; 100% = recombinant luciferase protein wells. 92,000 compounds, 1.3% hits. activation, % at 16.7 µM;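 active = activation above the mean of all tested compounds plus 3 SD, cut at about 9.5% in these data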;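 also: cells exposed to compounds for one day before reading; 0% = median of all test compound wells on the plate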
TTR inh HuH7: counter-screen for TTR activators: TTR transcription inhibitors in HuH7 cells; shares compounds with TTR transcr act; HuH7 TTR promoter-Gaussia luciferase reporter, luminescence; inhibition, % at 16.7 µM; 1,100 compounds, 4% hits;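 active = average inhibition above the solvent-only control wells' mean plus 3 SD, cut at about 15% in these data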;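 also: 0% = cells with DMSO only and 100% = cells with inhibitor control FD; inhibitors lower well luminescence so higher value means more inhibition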
TTR act confirm: confirmation of human transthyretin transcription activators | shares compounds with TTR transcr act | SHSY5Y TTR promoter Gaussia luciferase, luminescence; 100% = purified Lucia enzyme wells, no cells | activation, % at 16.7 µM | 1,100 tested, under 10 active;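 active = mean activation above a set limit taken from the earlier primary screen, cut at about 11% in these data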;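 also: 0% = DMSO-treated cells and 100% = recombinant Lucia luciferase without cells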
Starred values were filed as active, the others as inactive. The entries come from a sample that favours hits as a whole.

SMILES	TTR transcr act	others
COc1cccc(OC)c1NC(=O)NC(=O)c1c(OC)c(Br)cc([N+](=O)[O-])c1OC	-1.0
Cc1ccc2[nH]cc(C(=O)CN3CCN(c4ccccc4F)CC3)c2c1	-0.5
CC(C)OC(=O)/C(=C\c1ccccc1)NC(=O)c1ccccc1	-0.2
CC(O)(c1cccs1)C(C(=O)O)c1ccccc1 (configuration not stated)	2.8
Cc1c([N+](=O)[O-])c(C(=O)Sc2ccc(Br)cc2)nn1C	-1.1
O=C(CSc1nnc(-c2cnccn2)n1Cc1ccco1)c1ccc2ccccc2c1	0.8
O=C(NC1CCCCC1)C(c1ccc(C(F)(F)F)cc1)n1c(=O)c(-c2ccco2)nc2ccccc21 (configuration not stated)	-2.4
Cc1cc(C)c(N(CC(=O)NCc2ccccc2)C(=O)c2csnn2)c(C)c1	0.0
Cc1cc(C)cc(NC(=S)N2CCN(c3ccc(F)cc3)CC2)c1	1.2
ON(Cc1c(F)cccc1Cl)Cc1c(F)cccc1Cl	0.3
CCOc1ccc(NC(=O)CN(C)C(=O)c2ccncc2)cc1OCC	-1.0
CC(=O)c1cccc(NC(=O)c2ccc3c(c2)OCO3)c1	-2.1
CN(Cc1ccccc1)C(=O)OCc1cn(Cc2ccccc2C(F)(F)F)nn1	-0.3
CCOC(=O)c1sc(NC(=O)c2ccc(S(=O)(=O)N3CCOCC3)cc2)nc1-c1ccccc1	-1.2
C[C@@H]1CN([C@H](C)CO)C(=O)CCCn2cc(nn2)CO[C@H]1CN(C)S(=O)(=O)c1ccc(Oc2ccccc2)cc1	17.0*	TTR inh HuH7=-5.1;TTR act confirm=-0.5
CCc1ccc(/C=C2/Sc3ccccc3N(CC(=O)NCC3CCCO3)C2=O)cc1 (configuration not stated)	-1.4
CCCC[C@H]1C2CC(OC(=O)Nc3ccccc3Cl)C(C2)[C@H]2CCCCN21 (some centres not stated)	-0.1
Cc1ccc2nc(/C(C#N)=C\c3ccc(Oc4ccc(C(F)(F)F)cc4[N+](=O)[O-])cc3)[nH]c2c1	0.1
COC(=O)CSc1nnc(-c2ccc(OC)c(OC)c2)o1	2.6
CCN(C(=S)Nc1ccc(C(C)=O)cc1)C1CCCCC1	32.2*	TTR inh HuH7=-4.2;TTR act confirm=-0.3
COc1ccc(CN(C)CCCn2ccc(N)nc2=O)cc1OC	-0.1
CSc1ccc(CNCC(O)c2ccccc2)cc1 (configuration not stated)	4.2
O=C(NC(NC(=S)Nc1c(Cl)cccc1Cl)C(Cl)(Cl)Cl)c1cccc([N+](=O)[O-])c1 (configuration not stated)	-2.3
Cc1ccc(C#N)c(SCc2cccc(Br)c2)n1	12.6*	TTR inh HuH7=-11.3;TTR act confirm=8.2
Cc1ccc(/C=N/NC(=O)c2ccc(NC(=O)c3ccccc3Cl)cc2)o1	-2.2
SMILES	TTR transcr act	others
Cn1ccsc1=NC(=O)c1ccccc1F	-0.2
c1ccc(-n2ncc3c(NCCN4CCCCC4)ncnc32)cc1	0.0
Clc1ccc(C2Nc3cccc4cccc(c34)N2)cc1Cl	9.8*	TTR inh HuH7=5.1;TTR act confirm=-0.6
Cc1cc(C)nc(SCC(=O)N/N=C/C=C/c2ccccc2)n1	13.9*	TTR inh HuH7=-12.4;TTR act confirm=0.1
CN1CCN(Cc2cccc(Oc3ccccc3)c2)CC1	18.0*	TTR inh HuH7=-3.9;TTR act confirm=-0.7
CN(C)S(=O)(=O)c1cccc(NC(=O)COC(=O)c2c[nH]c(=O)[nH]c2=O)c1	0.0
O=C(/C=C\c1ccco1)NC(=S)Nc1ccccc1O	-0.2
COc1ccc(CC(=O)N2CCc3ccccc32)cc1	21.0*	TTR inh HuH7=-23.7;TTR act confirm=0.1
CCCCNC(=O)Cn1cnc2c(cnn2-c2ccc(C)c(C)c2)c1=O	2.4
Cc1ccc(NS(=O)(=O)c2cccc(C(=O)O)c2)cc1S(=O)(=O)N1CCCCC1	1.7
CC1CC1C(=O)OCC(=O)Nc1cccc([N+](=O)[O-])c1 (configuration not stated)	12.2*	TTR inh HuH7=-4.8;TTR act confirm=0.0
Cc1cc(C)c2c(N)c3cccc(C)c3nc2n1	11.9*	TTR inh HuH7=-3.5;TTR act confirm=3.1
CCOc1ncccc1C(=O)Nc1ccccc1N1CCOCC1	-2.0
COc1ccccc1OCc1csc(N)n1	23.9*	TTR inh HuH7=-14.3;TTR act confirm=-0.2
Cc1c(-c2ccccc2)nc(N)c(C#N)c1-c1cccnc1	11.7*	TTR inh HuH7=-6.0;TTR act confirm=-0.9
Cc1[nH]c(=O)[nH]c(=O)c1NC(=O)c1cccs1	-0.3
COc1ccc(NC(=O)Nc2cnccn2)cc1	-0.8
O=S1(=O)CCO[C@H]2Cc3ccccc3[C@H]2N1Cc1cccc(F)c1	3.6
COc1ccc(Cc2nc3ccc(C(=O)N(C)CCO)cc3o2)cc1	1.8
CCC(C)(C)NC(=O)C(c1ccccc1F)N(Cc1ccco1)C(=O)Cn1nnc2ccccc21 (configuration not stated)	5.7
CCCCNC(=S)NNC(=O)c1nn(C)c(C)c1Cl	1.1
CCn1c(COc2cccc(C)c2)nnc1SCC(=O)Nc1cccc(C(=O)O)c1	2.1
CCOC(=O)c1cc(-c2csc(Nc3ccccc3Cl)n2)on1	-0.6
CN(C)c1nc(N(C)C)nc(N(C#N)Cc2ccc(Cl)cc2)n1	-0.3
Cc1cc(C(=O)NNC(=O)C(C)NS(=O)(=O)c2ccccc2F)c(C)o1 (configuration not stated)	-1.4
SMILES	TTR transcr act	others
c1ccc(-c2ccc(CN3C[C@@H]4C(c5ccccc5)C5(c6cccnc6)CC4(C5)[C@H]3c3ccccc3)cc2)cc1 (some centres not stated)	-1.9
COc1cc(NC(=O)c2ccccc2OCc2ccccc2)cc(OC)c1OC	-1.2
O=C(Nc1ccccc1)Nc1csc2ccccc12	-0.7
CN(C)c1nc(NCc2ccccc2)nc(SCC(=O)Nc2ccccc2Cl)n1	-1.4
CC(=O)Nc1ccc(NC(=O)Nc2ccc3c(c2)N(C)C(=O)CS3)cc1	10.1*	TTR inh HuH7=3.5;TTR act confirm=-1.2
CCCCSc1nc(O)c(Cc2ccccc2)c(=O)[nH]1	2.3
Brc1cccc(C2Nc3cccc4cccc(c34)N2)c1	-1.7
Cc1ccc(SCCN2CCC(O)CCC2=O)cc1 (configuration not stated)	23.0*	TTR inh HuH7=-9.0;TTR act confirm=-0.1
CC1(C)CC(=O)C=C(Nc2cccc(C(F)(F)F)c2)C1	1.0
Cc1ccc(NC(=O)c2ncn(CCCNCC3CCCCC3)n2)cc1C	1.6
Cc1cccc(NC(=O)C2CCN(S(=O)(=O)c3ccc4c(c3)C(C)(C)C(=O)N4C)CC2)c1C	3.6
CC(=O)c1ccc(NC(=S)N2CCCCCC2)cc1	0.6
CC(C)C[C@@H]1CN(CCCC[C@H]2CNC(=O)C(=O)N2CCC2CCCCC2)C(=O)C(=O)N1CC1CCCCC1	-0.4
CC(C)CCNC(=O)COc1cccc2c1OC(C)(C)C2	0.3
CCOC(=O)c1[nH]c2ccccc2c1NC(=S)Nc1cccc(C)c1C	0.2
S=C(NC1CCCC1)N1CCN(c2ccccn2)CC1	4.5
Cc1cccnc1NC(=S)NC(=O)/C=C/c1ccco1	11.6*	TTR inh HuH7=-0.1;TTR act confirm=-0.2
CN1C(=O)CSc2ccc(NC(=O)N3CCc4ccccc43)cc21	-3.8
COc1cc(/C=C(\C#N)C(=O)NC(C)C)cc(Cl)c1O	-0.2
COc1cc(C)ccc1NC(=O)Cc1csc(NC(=O)Nc2ccccc2OC)n1	-2.0
O=C(NCc1ccco1)c1cc(-c2ccccc2)nn1CC1CC(c2cccnc2)=NO1 (configuration not stated)	10.3*	TTR inh HuH7=-10.1;TTR act confirm=-0.2
